Laboratory results from the supplement of paper PMC9135407.
Several values for one entry are separate records, joined by “and”; a condition that tells them apart may be missing. Identical values can stand only once. Counter-ions that a name gives are not always drawn. In all, about 5,800 compounds went through this assay and about 620 (11%) showed activity. The sample as a whole holds a higher share of actives than the screen did. Unmarked numbers belong to inactive results.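 Rule for the calls: active = score above a cut-off or among the top three wells of a plate; in these data no inactive exceeds 0.85.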

Test system: primary human hepatic stellate cells (donor 1)
Assay: scaled lipid accumulation score (0 = DMSO-like, 1 = nortriptyline-like); higher = stronger HSC inactivation (lipid re-accumulation), active = hit call of the paper
Conditions: 48 h
[1] = library stock concentration: 100 uM
[2] = library stock concentration: 10 mM
[3] = library stock concentration: 1 mM
[4] = library stock concentration: 3.33 mM
[5] = library stock concentration: 80 uM
[6] = library stock concentration: 400 uM
[7] = library stock concentration: 2 mM

CCCCC/C=C\C\C=C/C=C/C=C/CC(=O)CCCC(=O)O [5-Ketoeicosatetraenoic acid]
scaled lipid accumulation score [1]: ≤ -0.021

CC(C)NCC(O)COc1ccccc1-n1cccc1 (stereo not drawn) [Isamoltane hemifumarate]
scaled lipid accumulation score [2]: 0.25

CCCCCC=CCC=CCC=CCC=CCCCC(=O)SCC(O)CO (stereo not drawn) [Arachidonoyl-1-thio-Glycerol]
scaled lipid accumulation score [3]: 0.021

CC(C)(Oc1ccc(Cl)cc1)C(=O)OCCOC(=O)c1cccnc1 [Etofibrate]
scaled lipid accumulation score [4]: ≤ 0 | scaled lipid accumulation score [2]: ≤ -0.001

C[C@@H]1C[C@H]2[C@@H]3CCC4=CC(=O)C=C[C@]4(C)[C@@]3(F)[C@@H](O)C[C@]2(C)[C@@]1(O)C(=O)CO [Dexamethasone (DHAP)]
scaled lipid accumulation score [4]: 0.017 | scaled lipid accumulation score [2]: ≤ 0

C[C@@H]1C[C@H]2[C@@H]3CCC4=CC(=O)C=C[C@]4(C)[C@@]3(F)[C@@H](O)C[C@]2(C)[C@@]1(O)C(=O)CO [Dexamethasone]
scaled lipid accumulation score (library stock concentration: 5.1 mM): ≤ -0.006 and ≤ -0.001 | scaled lipid accumulation score [2]: ≤ 0 and ≤ -0.006 | scaled lipid accumulation score (library stock concentration: 12.7 mM): 0.007

CN(C)CC/C=C1\c2ccccc2CSc2ccccc21 [Dosulepin hydrochloride]
scaled lipid accumulation score: 0.845

CN(C)CC/C=C1\c2ccccc2Sc2ccc(Cl)cc21.Cl [Chlorprothixene hydrochloride]
scaled lipid accumulation score: 0.902 (active)

CN(C)CCC=C1c2ccccc2Sc2ccc(Cl)cc21 [Chlorprothixene]
scaled lipid accumulation score [2]: 1.03 (active)

CN(C)CC/C=C1/c2ccccc2Sc2ccc(Cl)cc21 [Chlorprothixene]
scaled lipid accumulation score [4]: 0.345

CN(C)CC/C=C1/c2ccccc2Sc2ccc(Cl)cc21 [Chlorprothixene hydrochloride]
scaled lipid accumulation score (library stock concentration: 5.7 mM): 0.756 | scaled lipid accumulation score [2]: 0.429 and 0.701

C[C@@H]1O[C@@H]1P(=O)(O)O [Fosfomycin]
scaled lipid accumulation score [2]: ≤ 0

C[C@@H]1O[C@@H]1P(=O)(O)O [Phosphomycin disodium]
scaled lipid accumulation score [2]: ≤ -0.055

CCN1C(=CC(C)=O)Sc2ccc(OC)cc21
scaled lipid accumulation score [4]: ≤ -0.009 | scaled lipid accumulation score [2]: ≤ 0

CCCCCCCCCCC(C)(C)C(=O)Nc1c(OC)cc(OC)cc1OC
scaled lipid accumulation score [2]: 0.164 and ≤ -0.001

CC/C=C/C/C=C/C/C=C/C/C=C/CCCCC(=O)OC [Stearidonic Acid methyl ester]
scaled lipid accumulation score [3]: 0.048

O=C(c1cn(Cc2cncn2Cc2ccc(Br)cc2)cc1-c1cccc2ccccc12)N1CCOCC1
scaled lipid accumulation score [4]: ≤ -0.003 | scaled lipid accumulation score [2]: 0.723

CNCc1ccc(-c2[nH]c3cc(F)cc4c3c2CCNC4=O)cc1.O=P(O)(O)O [Rucaparib]
scaled lipid accumulation score [2]: 1.12 (active)

CNCc1ccc(-c2[nH]c3cc(F)cc4c3c2CCNC4=O)cc1
scaled lipid accumulation score [4]: 0.213

CNCc1ccc(-c2[nH]c3cc(F)cc4c3c2CCNC4=O)cc1.O=P(O)(O)O
scaled lipid accumulation score [2]: 1.47 (active)

CNCc1ccc(-c2[nH]c3cc(F)cc4c3c2CCNC4=O)cc1 [Rucaparib]
scaled lipid accumulation score [5]: ≤ 0 | scaled lipid accumulation score [6]: ≤ 0 | scaled lipid accumulation score [7]: 0.588

CCCCCCCCCCCCCCCCCCCCCCC(=O)OCC [Ethyl Tricosanoate]
scaled lipid accumulation score [3]: ≤ 0

CCCCCCCCCSCCCCCCCC(=O)O [9-Thiastearic Acid]
scaled lipid accumulation score [3]: 0.031

CN1CCc2nc(C(=O)N[C@@H]3C[C@@H](C(=O)N(C)C)CC[C@@H]3NC(=O)C(=O)Nc3ccc(Cl)cn3)sc2C1 [Edoxaban]
scaled lipid accumulation score [4]: ≤ -0.009 | scaled lipid accumulation score [2]: 0.008

CC(=O)N[C@@H](Cc1c[nH]c2ccccc12)C(=O)O [Acetyltryptophan]
scaled lipid accumulation score [2]: ≤ 0

COc1cc(C(O)C(=O)O)ccc1O (stereo not drawn)
scaled lipid accumulation score [2]: ≤ -0.036

c1nc(CC2CCNCC2)c[nH]1 [Immepip dihydrobromide]
scaled lipid accumulation score [2]: 0.011

CC/C=C/C[C@H](O)/C=C/[C@H]1[C@H](O)CC(=O)[C@@H]1C/C=C\CCCC(=O)O [17-trans Prostaglandin E3]
scaled lipid accumulation score [3]: ≤ 0

Cc1c[nH]c(-c2cnc(NCCNc3ccc(C#N)cn3)nc2-c2ccc(Cl)cc2Cl)n1.Cl
scaled lipid accumulation score [2]: 1.08 (active)

Cc1cnc(-c2cnc(NCCNc3ccc(C#N)cn3)nc2-c2ccc(Cl)cc2Cl)[nH]1
scaled lipid accumulation score [5]: 0.041 | scaled lipid accumulation score [6]: 0.005 | scaled lipid accumulation score [7]: 0.182 | scaled lipid accumulation score [4]: 0.229 | scaled lipid accumulation score [2]: 0.814

CCCCC[C@H](O)/C=C/[C@H]1C(=O)C[C@H](O)[C@@H]1C/C=C\CCCC(=O)NC(CO)CO [Prostaglandin D2 serinol amide]
scaled lipid accumulation score [3]: ≤ 0

CCCCC/C=C\C/C=C\C/C=C\CC1OC1CCCC(=O)O (stereo not drawn) [5,6-Epoxyeicosatrienoic acid]
scaled lipid accumulation score [1]: ≤ -0.021

CC[C@@H]([C@H](C)O)n1ncn(-c2ccc(N3CCN(c4ccc(OC[C@@H]5CO[C@@](Cn6cncn6)(c6ccc(F)cc6F)C5)cc4)CC3)cc2)c1=O [Posaconazole] [listing 1 of 2 here]
scaled lipid accumulation score [2]: 0.869 (active)

CCC(C)n1ncn(-c2ccc(N3CCN(c4ccc(OCC5COC(Cn6cncn6)(c6ccc(Cl)cc6Cl)O5)cc4)CC3)cc2)c1=O (stereo not drawn) [Itraconazole]
scaled lipid accumulation score (library stock concentration: 2.8 mM): ≤ 0 | scaled lipid accumulation score [4]: 0.492 | scaled lipid accumulation score [2]: 0.522

CC[C@@H]([C@H](C)O)n1ncn(-c2ccc(N3CCN(c4ccc(OC[C@@H]5CO[C@@](Cn6cncn6)(c6ccc(F)cc6F)C5)cc4)CC3)cc2)c1=O [Posaconazole] [listing 2 of 2 here]
scaled lipid accumulation score [4]: 0.134

CN(C)Cc1c(C(=O)NCCOc2ccc(C(=O)NO)cc2)oc2ccccc12
scaled lipid accumulation score [4]: 0.855 (active) | scaled lipid accumulation score [2]: 1.01 (active)

Cc1cc(C)c(N(Cc2ccccc2)S(=O)(=O)c2ccc(OCCNC(=O)c3cc4ccccc4o3)cc2)c(C(=O)NO)c1
scaled lipid accumulation score [2]: ≤ -0.001

COc1ccc(C(=O)NCc2ccc(OCCN(C)C)cc2)cc1OC
scaled lipid accumulation score [2]: 0.061 and 0.313

CC(/C=C1\SC(=S)N(CC(=O)O)C1=O)=C\c1ccccc1 [Epalrestat]
scaled lipid accumulation score [4]: ≤ 0 | scaled lipid accumulation score [2]: ≤ 0

O=C(O)CCCC=CCC1C2CCC(O2)C1CNNC(=O)Nc1ccccc1 (stereo not drawn)
scaled lipid accumulation score [3]: ≤ 0 and ≤ -0.021

O=C(O)[C@]1(O)C[C@@H](O)[C@@H](O)[C@H](O)C1 [Quinic acid]
scaled lipid accumulation score: ≤ 0

Cc1c(C(=O)c2ccccc2)c(N)c(-c2ccccc2)n1Cc1ccc(Cl)cc1
scaled lipid accumulation score [3]: ≤ 0

CCCCCCCCCCCCCCCCCCOC[C@H](COP(=O)([O-])OCC[N+](C)(C)C)OC(C)=O
scaled lipid accumulation score [3]: ≤ 0 and ≤ -0.021

CC(=O)Nc1nc(C)c(-c2ccc(Cl)c(S(=O)(=O)NCCO)c2)s1
scaled lipid accumulation score [5]: ≤ -0.016 | scaled lipid accumulation score [6]: ≤ -0.016 | scaled lipid accumulation score [7]: ≤ -0.016 | scaled lipid accumulation score [4]: ≤ 0 | scaled lipid accumulation score [2]: ≤ 0 and ≤ -0.016

O=c1oc2c(O)c(O)cc3c(=O)oc4c(O)c(O)cc1c4c23 [Ellagic acid]
scaled lipid accumulation score [5]: ≤ 0 | scaled lipid accumulation score [6]: ≤ 0 | scaled lipid accumulation score [7]: ≤ 0 | scaled lipid accumulation score [2]: ≤ 0

CN(C)c1ccc(-c2nc3c(N4CCN(CC(=O)Nc5nccs5)CC4)c(Cl)cnc3[nH]2)cc1
scaled lipid accumulation score [4]: 0.858 (active) | scaled lipid accumulation score [2]: 0.949 (active)

O=C(c1cccc(Cl)c1F)N1CCN(Cc2cccc(Nc3nccs3)n2)CC1
scaled lipid accumulation score [4]: ≤ 0 | scaled lipid accumulation score [2]: 0.453

CCCCC/C=C/C=C1/C(=O)C=C[C@@H]1C/C=C\CCCC(=O)O [15-deoxy-.DELTA.12,14-Prostaglandin J2]
scaled lipid accumulation score [3]: ≤ 0

CSc1ccc(C(=O)c2[nH]c(=O)[nH]c2C)cc1 [Enoximone]
scaled lipid accumulation score [2]: 0.125

Cc1cc(NC2CCCCC2)nc(-n2nc(C)cc2C)n1
scaled lipid accumulation score [2]: ≤ -0.03

COc1c(C)cnc(Cn2cnc3c(Cl)nc(N)nc32)c1C [listing 1 of 2 here]
scaled lipid accumulation score [4]: 0.885 (active)

COc1c(C)cnc(Cn2cnc3c(Cl)nc(N)nc32)c1C [listing 2 of 2 here]
scaled lipid accumulation score [2]: 0.768

COc1ccc2[nH]c([S+]([O-])Cc3ncc(C)c(OC)c3C)nc2n1 (stereo not drawn) [Tenatoprazole]
scaled lipid accumulation score (library stock concentration: 5.8 mM): 0.081

N#CC(=Cc1cc(Cl)cc(Cl)c1)c1cccnc1
scaled lipid accumulation score (library stock concentration: 18.2 mM): 0.033

CN(C[C@@H]1COCCO1)S(=O)(=O)Nc1ccc2ccc3ncc(-c4cnn(C)c4)cc3c(=O)c2c1
scaled lipid accumulation score [4]: ≤ 0 | scaled lipid accumulation score [2]: ≤ 0

O.O.O.O.O.O.O.O.O.O.O.O.O.O.O.O.O=S(=O)([O][Al])OC[C@H]1O[C@@](COS(=O)(=O)[O][Al])(O[C@H]2O[C@H](COS(=O)(=O)[O][Al])[C@@H](OS(=O)(=O)[O][Al])[C@H](OS(=O)(=O)[O][Al])[C@H]2OS(=O)(=O)[O][Al])[C@@H](OS(=O)(=O)[O][Al])[C@@H]1OS(=O)(=O)[O][Al] [Sucralfate sodium (10% w/v in dmso)]
scaled lipid accumulation score (library stock concentration: 900 uM): ≤ 0

COc1ccc2[nH]c(I)c(CCNC(C)=O)c2c1 [2-Iodomelatonin]
scaled lipid accumulation score [2]: 0.011

CN(C)CCCn1cc(C2=C(c3c[nH]c4ccccc34)C(=O)NC2=O)c2ccccc21 [listing 1 of 2 here]
scaled lipid accumulation score [4]: 0.071 | scaled lipid accumulation score [2]: 0.777 | scaled lipid accumulation score (library stock concentration: 12.1 mM): 0.519

CN(C)CCCn1cc(C2=C(c3c[nH]c4ccccc34)C(=O)NC2=O)c2ccccc21 [Bisindolylmaleimide I]
scaled lipid accumulation score [4]: 0.663

CN(C)CCCn1cc(C2=C(c3c[nH]c4ccccc34)C(=O)NC2=O)c2ccccc21 [listing 2 of 2 here]
scaled lipid accumulation score [2]: 1.04 (active)

COc1ccc2c(c1)c(C1=C(c3c[nH]c4ccccc34)C(=O)NC1=O)cn2CCCN(C)C
scaled lipid accumulation score [3]: 0.018 | scaled lipid accumulation score [4]: 0.054 and ≤ 0 | scaled lipid accumulation score [2]: 0.706
